According to publication PMC5540273 (PLoS ONE, 2017):

system: STK39; conditions: concentration: 1 μM, replicates: in singlicate; n = 1
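Note: KINOMEscan kinase panel screen.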

| Structure (SMILES) | %Inh |
| --- | --- |
| Cc1ccccc1-c1cc(-c2c[nH]nc2-c2ccccn2)ccn1 [GW680061] | 10% |
| Cl.Cl.Cl.N#Cc1ccc(CCNc2nccc(-c3cccc(CN4CCNCC4)c3)n2)cc1 [GSK2137462] | 0% |
| COc1cc2ncnc(Nc3cccc(Br)c3)c2cc1OC.Cl [GI230329] | 5% |
| CCc1ccc(-c2ccc3c(c2)-c2n[nH]cc2S(=O)(=O)N3C)cc1 | 0% |
| CNc1nc(-c2ccc3c(N)n[nH]c3c2)cc(N2C[C@@H](C(=O)NC3CCCCC3)OC[C@H]2C)n1 [GSK2375584] | 6% |
| NS(=O)(=O)c1cccc(N/C=C2\C(=O)Nc3ccc(S(=O)(=O)Cc4c(Cl)cccc4Cl)cc32)c1 [GSK398099] | 0% |
| COc1ccc(CSc2nnc(-c3ccc4ncsc4c3)o2)cc1C(F)(F)F | 0% |
| O=C(Nc1n[nH]c2nc(-c3ccco3)c(Br)cc12)C1CCN(Cc2ccccc2)C1.O=C(O)[C@H](O)[C@@H](O)C(=O)O (stereo not drawn) [SB-742034] | 1% |
| CS(=O)(=O)CCNCc1nc(-c2ccc3ncnc(Nc4ccc5c(cnn5Cc5ccccc5)c4)c3c2)cs1.Cl.Cl [GW569716] | 0% |
| Cc1ccc(NC(=O)Nc2ccc(Cl)cc2)cc1-c1ccc(C(=O)Nc2ccncc2)cc1 [GSK1398472] | 0% |
| CC[C@@H]1CO[C@H](C(=O)Nc2ccccc2)CN1c1cc(-c2ccc3c(N)n[nH]c3c2)nc(NC)n1 [GSK2376236] | 0% |
| COC(=O)c1cccc(NC(=O)NC2CCN(c3ccnc(Nc4ccc(F)cc4)n3)C2)c1 (stereo not drawn) [GSK1379725] | 1% |
| O=c1cc(N2CCOCC2)nc2n(Cc3cccc(Cl)c3Cl)c3ccccc3n12 [GSK2299009] | 0% |
| COc1ccc(Nc2nccc(N3CCC(NC(=O)C(C)c4ccc(Cl)cc4)CC3)n2)cc1 (stereo not drawn) [GSK1379812] | 38% |
| Nc1ncnc2occ(-c3ccc4c(c3)CCN4C(=O)Cc3cc(F)ccc3F)c12 [GSK2645446] | 0% |
| Cc1c(Cn2c3ccccc3n3c(=O)cc(N4CCOCC4)nc23)cccc1C(F)(F)F [GSK2306394] | 0% |
| COc1ccc(Nc2nccc(N3CCC(NC(=O)c4cc5ccccc5s4)C3)n2)cc1 (stereo not drawn) [GSK1379738] | 0% |
| Cn1cncc1C(=O)NC1CCN(c2ccnc(Nc3ccc(F)cc3)n2)C1 (stereo not drawn) [GSK1379717] | 0% |

| Structure (SMILES) | %Inh |
| --- | --- |
| CC(=O)c1cccc(NC(=O)NC2CCN(c3ccnc(Nc4ccc(F)cc4)n3)C2)c1 (stereo not drawn) [GSK1379710] | 25% |
| COc1cccc(C2=C(Nc3cc(Cl)c(O)c(Cl)c3)C(=O)NC2=O)c1 [SB-390767] | 0% |
| COc1cccc(CNC(=O)NC2CCN(c3ccnc(Nc4ccc(F)cc4)n3)C2)c1 (stereo not drawn) [GSK1379723] | 10% |
| Fc1ccc(-c2nn3cccc(F)c3c2-c2ccncc2)cc1 [GW475620] | 1% |
| CSc1ccc(-c2nc3n(c2-c2ccncc2)CCC3)cc1 [SKF-105561] | 0% |
| COc1ccc(CSc2nnc(-c3ccc4nccn4c3)o2)cc1C(F)(F)F | 0% |
| O=C1NC(=O)C(c2ccc(Cl)cc2)=C1Nc1ccc(O)cc1 [SB-340867] | 0% |
| CC(=O)c1c(C)c2cnc(Nc3ccc(N4CCNCC4)cn3)nc2n(C2CCCC2)c1=O | 0% |
| CNCc1ccc2nc(NC(=O)c3ccc(C(C)(C)C)cc3)cn2c1 | 42% |
| CNc1nc(-c2ccc3c(N)n[nH]c3c2)cc(N2C[C@@H](C(=O)Nc3ccccc3)CC[C@H]2C)n1 [GSK2298859] | 6% |
| COC(=O)c1cccc(NC(=O)NC2CCN(c3ccnc(Nc4ccc(OC)cc4)n3)C2)c1 (stereo not drawn) [GSK1379746] | 5% |
| Cc1ccccc1Cn1ccn2c(=O)cc(N3CCOCC3)nc12 [GSK2269905] | 12% |
| Nc1cccc(-c2ccc3c(N)n[nH]c3c2)n1 [GSK2192730] | 1% |
| COc1ccc(CSc2nnc(-c3ccc4c(c3)CCO4)o2)cc1 | 0% |
| COC(=O)C(Cc1ccccc1)NC(=O)NC1CCN(c2ccnc(Nc3ccc(F)cc3)n2)C1 (stereo not drawn) [GSK1379714] | 10% |
| c1ccc(-c2ccnc3[nH]ccc23)cc1 [SB-693578] | 33% |
| Cc1nccc(-c2c(-c3ccc(F)cc3)ncn2CCCN2CCOCC2)n1.Cl [SB-282975] | 28% |
| COc1nccc(-c2c(-c3ccc(F)cc3)ncn2CCCN2CCOCC2)n1 [SB-282852] | 6% |
